Assay outcomes as filed in PubChem BioAssay.
In the library only some 3.5% were active in any assay of this set; here they are far more common.
Mcl1-Noxa inh = Mcl-1/Noxa interaction inhibition | TR-FRET Mcl-1/Noxa peptide binding, 2 h | inhibition, % at 21.7 µM | hit rate 1.5% among 220,000 | AID 1022;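 active means compounds that cut the protein-peptide binding signal by more than 50% relative to plate controls in a single-dose test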;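 further: His-tagged Mcl-1 with rhodamine Noxa BH3 peptide and terbium anti-His antibody; 0% = Mcl-1 plus Noxa peptide wells and 100% = peptide-only wells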
Target sequence (Q07820 whole entry, looked up): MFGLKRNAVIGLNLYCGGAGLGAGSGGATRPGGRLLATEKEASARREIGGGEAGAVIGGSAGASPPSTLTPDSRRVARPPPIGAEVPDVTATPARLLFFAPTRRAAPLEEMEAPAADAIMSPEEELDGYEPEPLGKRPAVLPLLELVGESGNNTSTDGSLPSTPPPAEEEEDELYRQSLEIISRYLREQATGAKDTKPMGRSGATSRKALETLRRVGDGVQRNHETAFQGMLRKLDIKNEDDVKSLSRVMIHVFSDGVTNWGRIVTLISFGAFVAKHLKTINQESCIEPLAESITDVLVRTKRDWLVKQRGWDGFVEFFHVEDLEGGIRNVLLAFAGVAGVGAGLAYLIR
Mcl1-Bid inh = Mcl-1/Bid interaction inhibition; AID 1021; hit rate 0.97% among 220,000; TR-FRET Mcl-1/Bid-Dy647 peptide binding, 1536-well; inhibition, % at 21.7 µM; Q07820;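 active means compounds that cut the binding signal by more than half at the single screening dose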;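 further: His-tagged Mcl-1 with europium anti-His antibody binding Bid BH3 peptide; 0% = Mcl-1 plus peptide wells and 100% = peptide-only wells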
Mcl-1 Bim block = inhibitors of Bim-Mcl-1 interaction, human. inhibition, % at 10 µM. Q07820. hit rate 0.1% among 190,000. Bead-based flow cytometry, Bim peptide-Mcl-1 binding. AID 1009; in the data active means inhibition above about 40%;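 further: 0% = no compound tracer wells and 100% = peptide blocker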
eIF4E-4G inh = eIF4E/eIF4G interaction inhibition in translation initiation; P63073+Q04637; TR-FRET eIF4E-eIF4GI(517-606) binding, 2 h; inhibition, % at 21.7 µM; hit rate 0.37% among 220,000;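 active means inhibition above about 30%, limit read from the data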;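 further: 0% = full FRET control wells and 100% = background wells lacking eIF4GI fragment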
14-3-3 Bad inh = disrupts binding of bovine 14-3-3 zeta to phospho-Bad peptide. P63103. TR-FRET 14-3-3zeta/Dy647-pBad peptide displacement, 1 h. inhibition, % at 21.7 µM. hit rate 0.71% among 220,000. AID 781;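 active means inhibition above about 70%, limit read from the data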;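 further: 0% = full 14-3-3 plus peptide FRET controls and 100% = background without 14-3-3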
Target sequence (P63103 whole entry, looked up): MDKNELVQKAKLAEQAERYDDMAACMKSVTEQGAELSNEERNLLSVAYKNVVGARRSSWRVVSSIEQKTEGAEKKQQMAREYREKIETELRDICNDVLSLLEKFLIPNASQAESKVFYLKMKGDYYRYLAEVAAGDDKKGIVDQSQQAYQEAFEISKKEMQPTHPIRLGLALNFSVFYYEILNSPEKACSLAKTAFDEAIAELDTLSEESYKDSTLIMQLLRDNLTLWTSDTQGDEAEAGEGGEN
Hck Nef HTS = human Hck-Nef kinase inhibition. P08631. Recombinant Hck-YEEI plus Nef, Z-Lyte FRET kinase assay. inhibition, % at 20 µM. hit rate 0.68% among 220,000;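 active means Hck-Nef kinase inhibition above about 50%, limit read from the data; inactive means inhibition below that limit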;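 further: 0% = DMSO with Hck plus Nef and 100% = Hck alone without Nef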
Hck-Nef confirm = confirmation of Hck-Nef kinase inhibitors; calls only at 10 µM; Recombinant Hck-YEEI:Nef, Z-Lyte FRET kinase assay; shares compounds with Hck Nef HTS; hit rate 28% among 1,300;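 active means average inhibition of at least 50%, with Z-scores no higher than 3 in both the phospho-tyrosine peptide and fluorescence counterscreens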
Numbers without * were called inactive; i = inactive; x = no result shown; + = active, no number; [ ] = dose if it differs, or a comment.

SMILES	Mcl1-Noxa inh	Mcl1-Bid inh	Mcl-1 Bim block	eIF4E-4G inh	14-3-3 Bad inh	Hck Nef HTS	Hck-Nef confirm
O=C(O)CSc1cc(C(=O)c2ccccc2O)cn2c(=O)c3c(-c4ccccc4)csc3nc12	86*	-33	0	17	7	61*	+
COc1ccc(CNCc2cn(-c3cccc(F)c3)nc2-c2ccc(C)o2)cc1	22	0	-4	-4	-1	-14	x
O=C1/C(=C\c2ccc(O)cc2)SC(=S)N1c1cccnc1	73*	6	0	12	33	17	x
Cc1c(N(C(=O)CNC(=O)c2ccccc2)C2(C(=O)NC3CCCCC3)CCCCC2)c(=O)n(-c2ccccc2)n1C	19	-26	4	-2	-3	3	x
CCCCNC(=O)/C=C/c1ccc(S(=O)(=O)Nc2ccc(OC)cc2)cc1	2	-30	-1	2	-11	-6	x
CC(=O)n1cc(Nc2ccc([N+](=O)[O-])cc2)c2ccccc21	65*	20	0	-1	19	108*	i
O=C1NN(c2ccccc2)C(=O)/C1=C\c1ccc(-c2cc([N+](=O)[O-])ccc2O)o1	87*	-83	0	13	15	76*	+
O=Cc1ccccc1OCc1nnsc1Cl	20	-5	0	2	-18	4	x
C=CCOc1ccc(/C=C2\SC(=S)N(C(C(=O)O)c3ccccc3)C2=O)cc1 (stereo not drawn)	72*	25	x	-1	26	51*	+
COc1cc(C(CC(=O)N2CCCC2)c2c(OC)cc(OC)c3c(-c4ccccc4)cc(=O)oc23)cc(OC)c1OC (stereo not drawn)	36	-49	x	4	21	28	x
CCC(=O)N(CC)c1nc(-c2ccc(OC)cc2)cs1	-3	54*	-4	-1	68	-1	x
Cc1ccc(NC2c3ncccc3C(=O)N2Cc2ccc(F)cc2)cc1 (stereo not drawn)	32	51*	-4	7	57	2	x
CCOC(=O)c1c(NC(=O)/C=C\C(=O)O)sc(C)c1-c1ccccc1	6	-3	-3	-2	4	57*	+
O=S(=O)(NCc1ccccc1F)NCc1ccccc1F	0	-13	-1	5	-8	20	x
CCn1c(Cc2cccs2)nnc1SCC(=O)NC(C)(C)C	2	-2	-6	0	-3	20	x
Cc1nn(CC(=O)Nc2ccc3c(c2)nc2n3CCN(C3CCCCC3)C2)c(=O)c2ccccc12	70*	-7	2	-5	51	42	x
Cc1cc2c3c(c1)C(C)(c1ccccc1)CC(C)(C)N3C(=O)C21C(C#N)=C(N)OC2=C1C(=O)CC(C)(C)C2 (stereo not drawn)	-5	-23	-3	-1	7	-2	x
CC1=C(C#N)c2nc(N)c(C#N)c(C)c2/C1=C\c1ccc(-c2ccccc2C(=O)O)o1	82*	-6	5	12	56	61*	i
COC1C=CC(CNC(=O)c2cc3c(=O)n4cccc(C)c4nc3n2C)(OC)O1 (stereo not drawn)	6	-12	0	2	4	74*	i
Cc1ccc(NC(=O)c2snc3ccc(Cl)cc23)cc1C	-1	-10	-4	-1	-2	4	x
O=C(CSc1nc2ccccc2n1CC(=O)NCc1ccccc1)NCc1ccco1	-9	-67	5	7	-9	1	x
CCOc1cc(CNc2nn[nH]n2)ccc1OCC(=O)NC(C)(C)C	23	-3	-2	-2	-4	-29	x
COc1ccccc1NC(=O)c1cc(C(=O)Nc2ccccc2OC)cc(N2C(=O)CCC2=O)c1	7	-39	-4	9	-12	4	x
O=C(c1cccc(C(=O)N2CCN(c3ccccc3F)CC2)n1)N1CCN(c2ccccc2F)CC1	23	-17	0	1	-1	-1	x
O=C(Cn1cnc2ccccc2c1=O)Nc1nc2ccccc2s1	7	-11	-1	-3	-6	23	x
SMILES	Mcl1-Noxa inh	Mcl1-Bid inh	Mcl-1 Bim block	eIF4E-4G inh	14-3-3 Bad inh	Hck Nef HTS	Hck-Nef confirm
CC1=C(C(=O)OCC2CCCO2)C(c2ccc(C)cc2)C2=C(CCCC2=O)N1 (stereo not drawn)	4	-13	-4	2	-3	63*	i
O=C1c2cccnc2C(Nc2ccc(Cl)cc2)N1Cc1cccs1 (stereo not drawn)	5	3	0	3	-5	22	x
COCCNC(=S)N1CCN(C/C=C/c2ccccc2)CC1	12	-11	-1	0	-1	11	x
CCN(CC)c1ccc(-c2nnc(SCC(=O)Nc3ccccc3C#N)n2-c2ccccc2)cc1	-12	-21	-2	0	11	66*	+
COC(=O)CCC(=O)OC1(C)C(=O)C2=COC(c3ccc(OC)cc3)=CC2=C(Br)C1=O (stereo not drawn)	50*	-41	x	19	13	93*	+
CCCCSc1nc(C)nc2c1c(=O)n(C)c(=O)n2C	17	-13	2	2	-4	2	x
CCOC(=O)/C(C#N)=C1/SC(CCO)C(=O)N1c1ccccc1 (stereo not drawn)	26	-22	0	-2	-6	54*	i
Cc1cccc(NC(=O)NC(C)C(c2ccccc2)N2CCN(C)CC2)c1 (stereo not drawn)	7	6	-2	-2	1	17	x
Cc1ccc(C23CC4CC(CC(C(=O)OCC(=O)NC5CCS(=O)(=O)C5)(C4)C2)C3)cc1 (stereo not drawn)	19	16	-5	7	0	1	x
Cc1nc2ccccn2c1C(=O)NC1CCCc2ccccc21 (stereo not drawn)	17	-24	-1	-2	-2	13	x
C=CCNC(=O)c1cc2c(=O)n3cc(C)ccc3nc2nc1NCC1CCCO1 (stereo not drawn)	18	-5	-9	9	-8	179*	x
COc1ccc(-c2ccc(/C=N/NC(=O)Cc3nnc(N)s3)o2)cc1Cl	39	-16	x	1	0	79*	i
Cc1ccc(/C=C2\SC(=S)N(/N=C/c3cc([N+](=O)[O-])ccc3O)C2=O)o1	91*	-21	1	15	-12	142*	+
COc1cc(OC)cc(C(=O)N[C@H](C(=O)Nc2cccc(S(=O)(=O)N3CCCC3)c2)C(C)C)c1	-2	-11	x	-16	-1	7	x
Cc1ccc(C)c(NC(=O)CCC(=O)N/N=C/c2cc([N+](=O)[O-])ccc2O)c1	-23	-41	-1	17	-13	21	x
Cc1ccc(C(=O)Nc2cccc(C(F)(F)F)c2)cc1NC(=O)c1ccno1	6	-45	x	-4	-2	75*	+
C=CCn1c(C)cc(C(=O)Cn2ncc(Cl)c(Cl)c2=O)c1C	86*	-76	-5	23	-18	53*	i
O=[N+]([O-])c1ccc(N/N=C/c2ccc(O)c(O)c2O)c(S(=O)(=O)N2CCOCC2)c1	104*	-45	12	20	2	117*	i
O=c1cc(-c2ccccc2)nc(/C=C/c2ccccc2)[nH]1	14	5	x	0	3	12	x
Cc1cc2cc3c(cc2nc1SCC(=O)OC(C)C)OCCO3	-2	4	-1	6	91*[fluorescence artefact?]	8	x
COC(=O)c1c(C)[nH]c(C)c1-c1ccccc1	4	-21	-4	-3	81*[fluorescence artefact?]	2	x
O=C(COc1ccc(Cl)cc1)NC1=NN(c2ccccc2)C(=O)C1	4	37	-2	11	-17	5	x
O=Cc1cn(CC(=O)N2CCCCC2)c2ccccc12	-2	-19	-1	10	-1	4	x
